The nature of the test: HEK293T cell cytotoxicity, dose response, cytotoxicity control, CellTiter-Glo luminescence, cherry-picked samples, set 4 (AID 743441). On the technique in general: Cellular ATP, detected with luciferase, serves as a proxy for viable cell number.

This note sets out measurements from PubChem BioAssay AID743441 (Broad Institute, 2014).

Potency and affinity values are given separately. Activity calls are given as the source filed them.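 How the source made its calls: active means cell toxicity seen as a signal drop, with half-maximal potency at most twice the top valid dose; inconclusive means flat curve with a partial drop, or a poor fit; inactive means the rest, including rises in signal.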

With `COC(=O)c1c(NC(=O)CCC(=O)O)sc(Cc2ccccc2)c1C`, the compound was classed as inactive. On to `Cc1noc(C)c1NC(=O)Nc1ccc2c(c1)C(=O)N([C@H](C)CO)C[C@@H](C)[C@@H](CN(C)C(=O)Nc1ccc3c(c1)OCO3)OCCCC[C@@H](C)O2`, for which the result was inactive. Regarding `C[C@@H]1CCCCO[C@H](CN(C)C(=O)CCCN(C)C)[C@H](C)CN([C@@H](C)CO)C(=O)c2cc(NC(=O)Nc3cccc4ccccc34)ccc2O1`, the call was inactive. For `COc1ccc2[nH]c3c(=O)n(CCCCC(=O)NCCC(C)C)c(=S)[nH]c3c2c1`, the compound was called inactive. The value for `Cc1ccc(S(=O)(=O)N2CC[C@H]3[C@H](CO)Nc4ccc(Br)cc4[C@H]32)cc1` was “inactive”. The value for `Cc1[nH]c(=S)sc1Cc1ccc(Cl)c(Cl)c1` was “inactive”; that for `O=C(O)c1cc([N+](=O)[O-])ccc1NCc1ccccc1` was “inactive”.

Regarding `Cc1cc(C)c(C#N)c(N2CCN(c3ccccc3)CC2)n1`, the call was inactive. The result for `Cc1ccc(C)c(NC(=O)CSc2nc3nc(-c4cccs4)cc(C(F)(F)F)c3c(=O)[nH]2)c1` reads “inactive”; that for `CC1(Cc2ccccc2C#N)C(=O)Nc2cc(-c3ccccc3Cl)ccc21` (centres undefined), “inactive”.

Regarding `CSc1nc(N)nc(SC2C=CCCC2)c1C#N` (centres undefined), the compound was called inactive. The result for `C[C@@H]1CCCCO[C@H](CN(C)CC2CC2)[C@H](C)CN([C@@H](C)CO)C(=O)c2cc(NC(=O)Nc3cccc4ccccc34)ccc2O1` reads “inactive”. The result for `COc1ccc(NC(=O)c2ccc(-c3ccc([N+](=O)[O-])cc3)o2)cc1` reads “inactive”; that for `CC(CNc1ccc(Cl)cc1)(CNc1ccc(Cl)cc1)[N+](=O)[O-]`, “inactive”.
